Laboratory results: the supplement of paper PMC6555819

Assays:
Experiment in all cases: PBM binding z-score (relative to random genomic background probes); higher = stronger binding; sequences stand for … in GC…GCGATTGACAGCGTAGAATGAAGG
[1] = test system: FXR:RXRa (NR concentration 270 nM, RXRa partner concentration 90 nM)
Outline: (§1)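 Probes were double-stranded and carried 34-nt variable regions with direct-repeat seeds, single-nucleotide variants, half-site ablations and random human genomic background sequences, printed on custom Agilent 4×180K protein-binding microarrays. Arrays were incubated 1 h with ligand-free nuclear receptor dimers in PBS pH 7.4, 2% milk, 0.02% Triton X-100, 1 mM DTT, 0.2 mg/mL BSA and 0.4 mg/ml salmon testes DNA. Antibodies against each partner (one per run) detected binding, and scanned fluorescence was regression-normalized. Binding z-scores use the random background probes as reference.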

[2] = test system: LXRa:RXRa (NR concentration 270 nM, RXRa partner concentration 90 nM)
Outline: as §1

[3] = test system: LXRa homodimer (NR concentration 270 nM)
Outline: as §1

[4] = test system: LXRb:RXRa (NR concentration 270 nM, RXRa partner concentration 90 nM)
Outline: as §1

[5] = test system: LXRb homodimer (NR concentration 270 nM)
Outline: as §1

[6] = test system: PPARa:RXRa (NR concentration 270 nM, RXRa partner concentration 90 nM)
Outline: as §1

[7] = test system: PPARg:RXRa (NR concentration 180 nM, RXRa partner concentration 90 nM)
Outline: as §1

[8] = test system: PPARg:RXRa 270nM:90nM, anti-RXR (NR concentration 270 nM, RXRa partner concentration 90 nM)
Outline: as §1

[9] = test system: PPARg:RXRa 30nM:10nM, anti-RXR (NR concentration 30 nM, RXRa partner concentration 10 nM)
Outline: as §1

[10] = test system: PPARg:RXRa 90nM:30nM, anti-RXR (NR concentration 90 nM, RXRa partner concentration 30 nM)
Outline: as §1

[11] = test system: PPARg:RXRa DBDmut IVT, anti-RXR (DBD mutation: RXRa K156A/R161A, NR concentration 270 nM, RXRa partner concentration 90 nM)
Outline: as §1

[12] = test system: PPARg:RXRa IVT, anti-PPARg (NR concentration 270 nM, RXRa partner concentration 90 nM)
Outline: as §1

[13] = test system: PPARg DBDmut:RXRa IVT, anti-PPARg (DBD mutation: PPARg1 K132A/R137A, NR concentration 270 nM, RXRa partner concentration 90 nM)
Outline: as §1

[14] = test system: PPARg DBDmut IVT, anti-PPARg (DBD mutation: PPARg1 K132A/R137A, NR concentration 270 nM)
Outline: as §1

[15] = test system: PPARg homodimer (NR concentration 180 nM)
Outline: as §1

[16] = test system: PXR:RXRa (NR concentration 270 nM, RXRa partner concentration 90 nM)
Outline: as §1

[17] = test system: PXR homodimer (NR concentration 270 nM)
Outline: as §1

[18] = test system: RARa:RXR (NR concentration 270 nM, RXRa partner concentration 90 nM)
Outline: as §1

[19] = test system: RARa homodimer (NR concentration 270 nM)
Outline: as §1

[20] = test system: RARb:RXRa (NR concentration 270 nM, RXRa partner concentration 90 nM)
Outline: as §1

Row | Sequence | PBM binding z-score [1] | PBM binding z-score [2] | PBM binding z-score [3] | PBM binding z-score [4] | PBM binding z-score [5] | PBM binding z-score [6] | PBM binding z-score [7] | PBM binding z-score [8] | PBM binding z-score [9] | PBM binding z-score [10] | PBM binding z-score [11] | PBM binding z-score [12] | PBM binding z-score [13] | PBM binding z-score [14] | PBM binding z-score [15] | PBM binding z-score [16] | PBM binding z-score [17] | PBM binding z-score [18] | PBM binding z-score [19] | PBM binding z-score [20]
1 | CCTTACGGATCACTGACAGGTTATAGCATTTGGA | 0.345 | 0.818 | 0.768 | 0.559 | 0.661 | 0.447 | 0.638 | 0.275 | 0.461 | 0.192 | 0.71 | -0.0645 | 0.405 | 0.544 | 0.811 | 0.356 | 0.678 | 0.397 | 1.14 | 0.471
2 | ACTAGCAGGCTAAGTTTGGGTCACTCAAACAAAG | -0.0373 | -0.132 | -0.315 | 0.424 | -0.557 | 1.28 | -0.0855 | 0.315 | -0.575 | -0.155 | 0.316 | 0.557 | -0.411 | -0.519 | -0.136 | 0.49 | -0.438 | 1.31 | -0.552 | 1.17
3 | GCACACAGGTGAAACGCAGGTAACTCAGGGTGGC | 0.021 | 0.302 | -0.342 | -0.349 | -0.845 | 0.939 | 0.853 | 0.355 | -0.481 | -0.0562 | 1.25 | 1.35 | -0.286 | -0.23 | -0.0515 | -0.134 | -0.747 | 0.575 | -0.648 | 0.803
4 | TCATATAGGTAAATGCTAGGTCAAAGTCCGATCT | 1.83 | 3.8 | 5.26 | 2.45 | 0.769 | 2.57 | 1.76 | 2.81 | 3.96 | 3.47 | 4.1 | 3.27 | 0.472 | 1.99 | 1.7 | 1.98 | 1.11 | 2.7 | 1.22 | 1.88
5 | TCTAGCAGGCCAGAGGGTCGCTCAAGAGGTACGG | -2.83 | -0.514 | -0.98 | -0.425 | -1.97 | 0.269 | 0.213 | 1.29 | 1.69 | 1.37 | 0.74 | -0.213 | -1.68 | -1.41 | -0.918 | -0.366 | -0.896 | -0.208 | -1.48 | 0.463
6 | CCCAGTTGGTCAGGAGGTCACACACCGGATATGA | 3.51 | 3.58 | 1.99 | 3.58 | 0.535 | 4.21 | 3.56 | 3.79 | 1.07 | 3 | 0.556 | 3.46 | -0.0435 | -0.356 | 2.74 | 3.97 | 1.3 | 4.22 | 1.81 | 3.79
7 | TCAGACAGGTGAAGGTCACTCAGGTACGCAGTCG | 3.13 | 3.62 | 1.36 | 3.13 | 0.146 | 3.72 | 2.39 | 3.12 | 3.84 | 3.76 | 3.07 | 2.84 | 0.351 | 0.266 | 2.38 | 4.02 | 0.556 | 3.78 | 0.971 | 4.01
